Nine compounds from PubChem BioAssay (Tox21) can be followed below.

The nature of experiment [1]: qHTS assay to identify small molecule agonists of the peroxisome proliferator-activated receptor delta (PPARd) signaling pathway - cell viability counter screen (AID 743211; active = well fitted curve in the direction sought with a large enough effect in the repeat runs; an effect the other way counts as inactive or inconclusive; note: nearly all actives have a fitted effect of over 55% in size). An outline of the steps: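 Multiplexed format: after the 2 h room-temperature LiveBLAzer B/G FRET step, CellTiter-Glo was added to the same wells. Luminescence after 30 min gave cell viability; compound exposure was 17 h at 37C.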
Background: Quantitative high-throughput screening tests each substance at several concentrations.

Experiment [2] has as its target Peroxisome proliferator-activated receptor delta (Homo sapiens) (UniProt Q03181). In words: qHTS assay to identify small molecule agonists of the peroxisome proliferator-activated receptor delta (PPARd) signaling pathway (AID 743212).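 Note: HEK293H cells with PPARd UAS beta-lactamase reporter GeneBLAzer system.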 Put shortly: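 Beta-lactamase reporter readout: a ratiometric FRET signal from the LiveBLAzer substrate after 2 h at room temperature. Compound exposure at 37 °C in PPARδ-bla HEK293H cells driven by an upstream activator sequence.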

Experiment [3] in a line: qHTS assay to identify small molecule antagonists of the peroxisome proliferator-activated receptor delta (PPARd) signaling pathway - cell viability counter screen (AID 743213; active = well fitted curve in the direction sought with a large enough effect in the repeat runs; an effect the other way counts as inactive or inconclusive; note: nearly all actives have a fitted effect of over 50% in size). Put shortly: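 Viability counter-screen, qHTS format: PPARd-bla HEK293H, L165041 300 nM final, 17 h compound exposure at 37 C, CellTiter-Glo luminescence after 30 min RT.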
Experiment [4] addresses Peroxisome proliferator-activated receptor delta (Homo sapiens) (UniProt Q03181). Description: qHTS assay to identify small molecule antagonists of the peroxisome proliferator-activated receptor delta (PPARd) signaling pathway (AID 743215; active = well fitted inhibition curve with a large enough effect in the signal ratio in the repeat runs, not every such curve was filed as active; the % refers to the signal ratio;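 note: cells stimulated with agonist L165041 at 300 nM final during compound exposure; series mostly up to about 62 µM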). An outline of the steps: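 Screen format: qHTS, antagonist mode. HEK293H PPARd-bla cells received compound and 300 nM L165041 (final), 17 h, 37 C. Beta-lactamase detected via FRET substrate fluorescence, 2 h, room temperature.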

Experiment [5] concerns the target Bile acid receptor (Homo sapiens) (UniProt Q96RI1). In words: qHTS assay to identify small molecule agonists of the farnesoid-X-receptor (FXR) signaling pathway (AID 743220; active = well fitted activation curve with a large enough effect in the signal ratio in the repeat runs, not every such curve was filed as active; the % refers to the signal ratio). Put shortly: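 FXR-UAS-bla HEK 293T cells carrying a UAS-driven beta-lactamase reporter were plated for 5 h at 37C/5% CO2, then exposed to DMSO-dissolved Tox21 10K compounds for 16 h at 37C. A LiveBLAzer B/G FRET substrate was loaded for 2 h at room temperature before fluorescence reading.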

A short description of experiment [6]: qHTS assay to identify small molecule antagonists of the farnesoid-X-receptor (FXR) signaling pathway - cell viability counter screen (AID 743221; active = well fitted cell-killing curve with a large enough effect in the repeat runs, not every such curve was filed as active; note: nearly all actives have a fitted effect of over 50% in size). An outline of the steps: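 CellTiter-Glo, 30 min RT, luminescence; same wells as the LiveBLAzer FRET read. Cells: FXR-UAS-bla HEK 293T. Treatment: compound with chenodeoxycholic acid 50 uM final, 16 h at 37 C.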

The nature of experiment [7]: qHTS assay to identify small molecule agonists of the vitamin D receptor (VDR) signaling pathway - cell viability counter screen (AID 743224; active = well fitted curve in the direction sought with a large enough effect in the repeat runs; an effect the other way counts as inactive or inconclusive; note: series mostly up to about 63 µM; nearly all actives have a fitted effect of over 50% in size). An outline of the steps: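 Counter screen for cytotoxicity: VDR-bla cells at 2,000 cells/well, 16 h compound exposure, then CellTiter-Glo luminescence after the beta-lactamase measurement.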
Experiment [8] in a line: qHTS assay to identify small molecule antagonists of the vitamin D receptor (VDR) signaling pathway - cell viability counter screen (AID 743225; active = well fitted curve in the direction sought with a large enough effect in the repeat runs; an effect the other way counts as inactive or inconclusive; note: nearly all actives have a fitted effect of over 50% in size). Put shortly:
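Cytotoxicity toward the VDR-bla HEK 293T line was scored by ATP-based CellTiter-Glo luminescence, read in the wells already used for the beta-lactamase readout after 16 h compound treatment under 3 nM 1-alpha,25-dihydroxyvitamin D3 stimulation.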

A short description of experiment [9]: qHTS assay to identify small molecule agonists of the NFkB signaling pathway (AID 1159509; active = well fitted curve in the direction sought with a large enough effect in the signal ratio in the repeat runs, not every such curve was filed as active; the % refers to the signal ratio; note: series mostly up to about 61 µM). An outline of the steps:
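Pathway activation was measured in ME-180 cells stably expressing beta-lactamase under NF-kB response element control. Substrate cleavage was read as the 460/530 nm emission shift after 5 hr compound incubation.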

A short description of experiment [10]: qHTS assay to identify small molecule agonists of the NFkB signaling pathway - cell viability counter screen (AID 1159515). Note: series mostly up to about 61 µM; nearly all actives have a fitted effect of over 55% in size. An outline of the steps:
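Counter screen run alongside the NFkB-bla agonist assay: ME-180 reporter cells exposed to compounds for 5 hr, then lysed with CellTiter-Glo in the same wells. Luminescence, read after 30 min, reflects viable cells.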

A short description of experiment [11]: qHTS assay to identify small molecule agonists of the endoplasmic reticulum stress response signaling pathway (AID 1159516; active = well fitted activation curve with a large enough effect in the signal ratio in the repeat runs, not every such curve was filed as active; the % refers to the signal ratio). Put shortly: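 For this screen, HeLa cells stably carrying beta-lactamase under the ER stress response element received test compounds, positive controls or DMSO for 5 hr at 37 C; B/G FRET substrate was then added and dual-wavelength emission recorded.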

Experiment [12] in a line: qHTS assay to identify small molecule agonists of the endoplasmic reticulum stress response signaling pathway - cell viability counter screen (AID 1159517). Put shortly: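 ESRE-bla HeLa cells (1,500/well) were plated overnight at 37 C and exposed to compounds for 5 hr. After the 2 hr beta-lactamase substrate read, CellTiter-Glo went into the same wells, and luminescence was read after 30 min at room temperature.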

Experiment [13] is described as follows: qHTS assay to identify small molecule antagonists of the retinoid-related orphan receptor gamma (ROR-gamma) signaling pathway - cell viability counter screen (AID 1159520; active = well fitted curve in the direction sought with a large enough effect in the repeat runs; an effect the other way counts as inactive or inconclusive; note: nearly all actives have a fitted effect of over 50% in size). An outline of the steps: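 Cytotoxicity was read from cellular ATP (CellTiter-Glo luminescence) after 16 hr at 37 C with 1 uM doxycycline induction. The inducer was added 2 hr after compound transfer to Tet-on ROR gamma CHO cells.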

Experiment [14] is described as follows: qHTS assay to identify small molecule agonists of the AP-1 signaling pathway - cell viability counter screen (AID 1159525). Note: nearly all actives have a fitted effect of over 55% in size. An outline of the steps:
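Intracellular ATP by Cell Titer Glo luminescence (30 min, RT) in the same ME-180 AP-1-bla wells after the 5 h compound exposure at 37 °C. Normalised to tetra n-octyl ammonium bromide and DMSO controls.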

Experiment [15] can be described thus: qHTS assay to identify small molecule agonists of the AP-1 signaling pathway (AID 1159526). Note: potency is the fitted concentration of half-maximal effect.
In experiment [16] the target is Bile acid receptor (Homo sapiens) (UniProt Q96RI1). In words: qHTS assay to identify small molecule antagonists of the farnesoid-X-receptor (FXR) signaling pathway (AID 743217; active = well fitted inhibition curve with a large enough effect in the signal ratio in the repeat runs, not every such curve was filed as active; the % refers to the signal ratio). Put shortly:
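Quantitative HTS, beta-lactamase reporter format: FXR-UAS-bla HEK 293T cells co-treated 16 h at 37 °C with compounds and 50 uM final chenodeoxycholic acid, then read by B/G FRET fluorescence.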

Experiment [17] in a line: qHTS assay to identify small molecule agonists of the farnesoid-X-receptor (FXR) signaling pathway - cell viability counter screen (AID 743218; active = well fitted curve in the direction sought with a large enough effect in the repeat runs; an effect the other way counts as inactive or inconclusive; note: nearly all actives have a fitted effect of over 45% in size). An outline of the steps:
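Same-well cytotoxicity check on FXR-UAS-bla HEK 293T cells: 5 h attachment, 16 h compound at 37 C, CellTiter-Glo luminescence read at room temperature after 30 min.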

Experiment [18] addresses Vitamin D3 receptor (Homo sapiens) (UniProt P11473). Description: qHTS assay to identify small molecule agonists of the vitamin D receptor (VDR) signaling pathway (AID 743222). Put shortly: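 Using LiveBLAzer B/G FRET detection, agonism was scored in VDR-bla cells exposed overnight (16 h, 37C) to DMSO-dissolved compounds; substrate incubation was 2 h at room temperature.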

For experiment [19] the target is unchanged. In words: qHTS assay to identify small molecule antagonists of the vitamin D receptor (VDR) signaling pathway (AID 743223; active = well fitted inhibition curve with a large enough effect in the signal ratio in the repeat runs, not every such curve was filed as active; the % refers to the signal ratio). An outline of the steps: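 After VDR-bla cells are plated and left 4 h at 37C, DMSO-dissolved compounds and 3 nM (final) calcitriol agonist are added. Incubation continues 16 h at 37C; FRET beta-lactamase substrate then develops 2 h at room temperature.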

SMILES strings stand for the structures. Records with an inconclusive call do not appear. Unmarked numbers belong to inactive results. Calls of active or inactive are those of the source. Unless noted, calls come from the whole dose curve.

Peroxisome proliferator-activated receptor delta (Homo sapiens), sequence (Q03181 whole entry, looked up): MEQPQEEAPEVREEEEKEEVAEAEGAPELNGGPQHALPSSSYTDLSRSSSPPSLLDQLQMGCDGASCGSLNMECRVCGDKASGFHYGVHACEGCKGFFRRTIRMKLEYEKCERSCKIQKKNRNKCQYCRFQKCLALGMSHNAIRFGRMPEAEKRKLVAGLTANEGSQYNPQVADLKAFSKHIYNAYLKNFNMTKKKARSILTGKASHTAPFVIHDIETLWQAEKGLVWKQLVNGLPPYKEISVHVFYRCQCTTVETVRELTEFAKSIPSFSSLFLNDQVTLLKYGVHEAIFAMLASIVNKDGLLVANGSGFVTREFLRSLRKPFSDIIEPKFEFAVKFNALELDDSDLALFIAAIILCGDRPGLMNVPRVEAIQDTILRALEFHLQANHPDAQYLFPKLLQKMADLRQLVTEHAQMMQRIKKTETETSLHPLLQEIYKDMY
Vitamin D3 receptor (Homo sapiens), sequence (P11473 whole entry, looked up): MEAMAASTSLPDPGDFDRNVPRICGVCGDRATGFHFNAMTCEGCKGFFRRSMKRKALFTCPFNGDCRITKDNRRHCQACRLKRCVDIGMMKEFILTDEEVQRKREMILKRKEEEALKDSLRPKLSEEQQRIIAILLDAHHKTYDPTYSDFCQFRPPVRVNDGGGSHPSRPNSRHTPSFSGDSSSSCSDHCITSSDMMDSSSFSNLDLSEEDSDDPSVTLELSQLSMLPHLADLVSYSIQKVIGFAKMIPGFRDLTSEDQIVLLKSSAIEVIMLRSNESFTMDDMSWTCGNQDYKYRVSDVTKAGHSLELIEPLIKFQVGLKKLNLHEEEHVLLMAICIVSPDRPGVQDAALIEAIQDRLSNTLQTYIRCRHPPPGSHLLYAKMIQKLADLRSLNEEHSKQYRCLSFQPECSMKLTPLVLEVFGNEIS
Bile acid receptor (Homo sapiens), sequence (Q96RI1 whole entry, looked up): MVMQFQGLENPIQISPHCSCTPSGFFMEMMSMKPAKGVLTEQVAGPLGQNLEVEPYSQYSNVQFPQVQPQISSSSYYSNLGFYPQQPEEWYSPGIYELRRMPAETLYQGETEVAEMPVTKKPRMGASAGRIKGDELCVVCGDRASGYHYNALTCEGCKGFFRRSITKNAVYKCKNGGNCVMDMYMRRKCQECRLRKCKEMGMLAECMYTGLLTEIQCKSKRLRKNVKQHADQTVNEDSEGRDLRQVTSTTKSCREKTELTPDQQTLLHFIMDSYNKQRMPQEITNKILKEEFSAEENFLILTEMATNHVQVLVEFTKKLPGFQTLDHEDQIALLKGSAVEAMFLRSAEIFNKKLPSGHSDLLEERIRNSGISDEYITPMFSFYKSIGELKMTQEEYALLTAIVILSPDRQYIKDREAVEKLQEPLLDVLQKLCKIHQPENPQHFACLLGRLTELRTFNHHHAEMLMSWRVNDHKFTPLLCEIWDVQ

`CN1[C@@H]2CC[C@H]1CC(OC(=O)c1c[nH]c3ccccc13)C2` (stereo partly drawn): the Potency result in experiment [1], in [3], in experiment [7], in [8] and in experiment [13] was “inactive” throughout. Besides, the call in [2], in [4], in [5], in experiment [6], in experiment [9] and in [10] was inactive. The call in [11], in [12] and in [14] was inactive. Moreover, the Potency in experiment [15] is 23.9 µM (active).
Turning to `CCOc1ccc(OCC)c(Cl)c1`, the Potency result in experiment [1], in [3], in experiment [7], in experiment [8], in [13] and in [15] was “inactive” in each case. For the same compound, the compound was called inactive in experiment [2], in experiment [16], in [5], in experiment [6], in experiment [9] and in experiment [10]. Moreover, the compound was called inactive in [11], in experiment [12] and in experiment [14].
For `CC(C)S`, the Potency result in [1], in experiment [17], in experiment [7], in [13] and in [15] was “inactive” throughout. Besides, the outcome in experiment [2], in [4], in [6], in experiment [18], in [9] and in [10] was inactive. In addition, the result in [11], in experiment [12] and in [14] was inactive.
As to `CCOC(=O)c1cc(=O)c2c(OCC(COc3cccc4oc(C(=O)OCC)cc(=O)c34)OC(=O)[C@@H](N)CCCCN)cccc2o1`, the Potency result in experiment [1], in experiment [3], in [17], in experiment [7], in experiment [13] and in experiment [15] was “inactive” in each case. Moreover, the outcome in [2], in experiment [5], in experiment [6], in experiment [18], in experiment [19] and in experiment [9] was inactive. In addition, the outcome in experiment [10], in [11], in experiment [12] and in experiment [14] was inactive.
On to `Cc1ccsc1C(=CCCN1CCC[C@@H](C(=O)O)C1)c1sccc1C`, for which the Potency entry in [1], in experiment [3], in experiment [17], in experiment [7], in [8] and in [13] was “inactive” each time. The Potency entry in experiment [15] is “inactive”. For the same compound, the call in experiment [2], in [4], in experiment [6], in experiment [9], in experiment [10] and in experiment [11] was inactive. For the same compound, the result in experiment [12] and in [14] was inactive.
In the case of `CCCOCCC`, the Potency entry in experiment [1], in [3], in [17], in experiment [7], in [13] and in experiment [15] was “inactive” each time. Further, the call in experiment [2], in [6], in experiment [18], in [9], in experiment [10] and in experiment [11] was inactive. Further, the outcome in [12] and in experiment [14] was inactive.
For `CC(=O)O[C@H]1CC[C@@]2(C)C(=CC[C@@H]3[C@@H]2CC[C@]2(C)C(C(C)=O)=CC[C@@H]32)C1`, the Potency entry in [1], in [3], in [17], in experiment [7], in experiment [13] and in [15] was “inactive” throughout. Also, the compound was classed as inactive in experiment [18], in [19], in experiment [9], in experiment [10], in experiment [11] and in experiment [12]. In addition, in [14], the result was inactive.
`CCc1nnc(NS(=O)(=O)c2ccc(N)cc2)s1`: the Potency entry in [1], in experiment [3], in experiment [17], in [7], in experiment [8] and in experiment [13] was “inactive” throughout. Moreover, in experiment [15], the Potency entry is “inactive”. Besides, the compound was called inactive in experiment [5], in [6], in experiment [18], in experiment [19], in experiment [9] and in experiment [10]. Further, the compound was called inactive in [11], in experiment [12] and in experiment [14].
As for `NC(=O)Cc1cccc(C(=O)c2ccccc2)c1N`, the Potency result in experiment [1], in experiment [3], in [17], in [7], in experiment [8] and in experiment [13] was “inactive” each time. Also, the Potency entry in [15] is “inactive”. Moreover, the compound was classed as inactive in experiment [5], in experiment [18], in experiment [19], in [9], in experiment [10] and in experiment [11]. For the same compound, the result in experiment [12] and in experiment [14] was inactive.
